Shown are actives, neighbours in structure and some others; about 6.9% of the full set was active somewhere.
MCF10A rerep = A quantitative high throughput screen for small molecules that induce DNA re-replication in MCF 10a normal breast cells; Potency, µM (highest dose often 46.1 µM), without a hit: top-dose activity, positive = re-replication, actives largely listed as activators; MCF 10A DNA re-replication, Hoechst nuclear intensity, 48 h; actives 2.9% (n = 350,000); also: potency is read from the fitted curve at half-maximal effect; % of control where 0% means no effect; nearly all actives have a fitted effect of over 50% in size
Vif-A3G inh = qHTS for Inhibitors of Vif-A3G Interactions: qHTS; DNA dC->dU-editing enzyme APOBEC-3G (Homo sapiens), Q9HC16; HeLa A3G-eYFP + Vif (tagged APOBEC3G with the HIV-1 protein that degrades it), YFP fluorescence, overnight; Potency, µM (doses to about 46.1 µM), inactives show at the top dose activity, negative = active, actives largely listed as inhibitors; actives 0.076% (n = 410,000); AID 602310, 2012; also: potency is read from the fitted curve at half-maximal effect; % is scaled to controls: 0 for no effect and ±100 for the full control effect; nearly all actives have a fitted effect of over 60% in size
Target sequence (Q9HC16 whole entry, looked up): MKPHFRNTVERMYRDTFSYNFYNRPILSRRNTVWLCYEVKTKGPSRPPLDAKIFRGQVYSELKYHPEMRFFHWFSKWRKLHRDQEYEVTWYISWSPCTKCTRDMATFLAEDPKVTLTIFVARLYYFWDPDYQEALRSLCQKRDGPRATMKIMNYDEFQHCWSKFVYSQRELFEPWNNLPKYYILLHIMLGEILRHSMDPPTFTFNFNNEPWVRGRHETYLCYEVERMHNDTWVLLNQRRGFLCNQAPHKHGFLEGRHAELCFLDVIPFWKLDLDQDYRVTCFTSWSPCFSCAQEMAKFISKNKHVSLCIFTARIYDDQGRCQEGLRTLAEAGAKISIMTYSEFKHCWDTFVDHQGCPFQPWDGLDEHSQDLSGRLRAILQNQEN
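HeLa cells stably expressing Vif and C-terminally eYFP-tagged A3G, seeded overnight at 37 deg C, then exposed to compound by pintool overnight at 37 deg C. Rise in yellow fluorescence (Ex 488/Em 500-530, Acumen) marks blocked Vif-driven A3G degradation.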
IL1B secr inh = qHTS for Inhibitors of Inflammasome Signaling: IL-1-beta AlphaLISA Primary Screen | THP-1 LPS/ATP IL-1B secretion, AlphaLISA, 16 h; active compounds read low | activity change, % at 57.5 µM | actives 4.7% (n = 360,000) | AID 743279, 2014; in the data active = activity change below about -50%; inconclusive = mostly about -30% to -49%; also: % is scaled to controls: 0 for no effect and ±100 for the full control effect
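THP-1 cells pretreated 1 hr with compounds (up to 57.5 uM final), then stimulated with LPS (250 ng/mL final) plus ATP (1.25 mM final); secreted IL-1B measured by AlphaLISA after 16 hr, decreased signal indicating inhibition.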
SW480 rerep = A quantitative high throughput screen for small molecules that induce DNA re-replication in SW480 colon adenocarcinoma cells; actives 1.8% (n = 340,000); Potency, µM (doses to about 46.1 µM), for inactives: at the highest dose re-replication activation, actives largely listed as activators; SW480 DNA re-replication, Hoechst DNA content imaging, 48 h; also: potency is read from the fitted curve at half-maximal effect; % of control where 0% means no effect; nearly all actives have a fitted effect of over 55% in size
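DNA re-replication was detected as more nuclei of elevated Hoechst intensity after 48 hr exposure to compound (23 nL pinned per well of 250 cells).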
Giardia killer = Small Molecules that selectively kill Giardia lamblia: qHTS; actives 0.15% (n = 340,000); Giardia lamblia trophozoite viability; AID 540267, 2011; activity change, % at 7.66 µM, hits read low; in the data active = activity change below about -80%; inconclusive = between about -30% and that limit;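 also: parasites exposed to compound for two days anaerobically before the ATP read; % is scaled to controls: 0 for no effect and ±100 for the full control effect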
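Media and compound were dispensed first, then trophozoites at 100 cells/well; plates sat 48 hrs at 37 deg C without oxygen before ATP luminescence reagent was added and read after 15-30 min at room temperature.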
Vif-A3F inh = qHTS for Inhibitors of Vif-A3F Interactions: qHTS. HeLa A3F-eYFP + Vif (tagged APOBEC3F with the HIV-1 protein that degrades it), YFP fluorescence increase. AID 602313, 2012. actives 0.2% (n = 390,000). Potency, µM (series often up to 46.1 µM), for inactives: at the top dose activity, negative = active; also: potency is read from the fitted curve at half-maximal effect; % of control where 0% means no effect; nearly all actives have a fitted effect of over 65% in size
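HeLa cells stably expressing Vif plus C-terminally eYFP-tagged A3F were seeded, incubated overnight at 37 deg C, dosed with compound, incubated overnight again at 37 deg C. Yellow fluorescence (Ex 488/Em 500-530) reported blocked Vif-mediated A3F-eYFP degradation.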
* hit, by the source's call; ? = inconclusive; . = no result shown. Unless noted, calls follow the shape of the dose curve; as a rule, active = well fitted curve in the direction sought with a large enough effect; inconclusive = small, poorly fitted or top-dose-only effect, or another doubt; inactive = no such curve, though single readings can be large; an effect the other way counts as inactive or inconclusive.

SMILES | MCF10A rerep | Vif-A3G inh | IL1B secr inh | SW480 rerep | Giardia killer | Vif-A3F inh
Cc1ccc(-c2nnn(CC(=O)N(c3ccccc3)C(C(=O)NCC3CCCO3)c3ccc(F)cc3)n2)o1 (configuration not stated) | -18% | 1% | 14 | 1% | 7 | -9%
CCc1ccccc1NC(=O)C(=O)NCCCN1CCOCC1 | . | -2% | . | . | . | 0%
COc1ccc(C)cc1NC(=O)COc1cc(=O)n(C)c2ccccc12 | . | -1% | . | . | . | -1%
O=C(CCl)N(CCc1ccccc1)CCc1ccccc1 | 23µM* | ? | -103* | 4.1µM* | -21 | 0%
CCCc1ccc(OCc2ccc(C(=O)Nc3ccccc3C(=O)OC)o2)cc1 | . | -1% | . | . | . | 4%
COc1ccc(NC(=O)c2cc(-c3ccc(OC)c(OC)c3)nc3ccccc23)c(OC)c1 | ? | -4% | 6 | 3% | 4 | -13%
NC(Cc1ccc(C(F)(F)F)cc1)c1csc(NC(=O)Nc2ccccc2Oc2ccccc2)n1 (configuration not stated) | . | 2% | -60* | . | . | .
Cc1c(Cl)cccc1NC(=O)CCS(=O)(=O)c1cccc2nsnc12 | . | 0% | . | . | . | -5%
Cc1ccc(Cc2nnc3n(-c4ccccc4)nc(C(=O)c4ccccc4)n3c2=O)cc1 | 16µM* | -8% | -4 | 18µM* | -2 | -4%
Cc1cc(N2CCOCC2)ccc1/C=C1\NC(=O)N(Cc2ccccc2)C1=O | ? | 9% | 5 | -13% | -16 | -27%
CCCCn1c(=N)n(CC(O)COc2cccc(C)c2)c2ccccc21 (configuration not stated) | 21% | 0% | -94* | ? | -1 | -2%
O=C(CN1C(=O)CCc2cc(Br)ccc21)Nc1ccc(OC(F)(F)F)cc1 | . | -1% | . | . | . | -5%
Cc1nc(-c2ccccc2)sc1C(=O)/C=C/c1ccc(Cl)cc1 | 4.1µM* | 0% | -86* | 2% | -17 | -3%
COc1ccc(C(C(=O)NC2CCCC2)N(C(=O)c2snc(-c3ccc(F)cc3)c2N)c2ccc(F)cc2)cc1 (configuration not stated) | ? | -5% | 47 | 16µM* | -1 | 5%
O=C(NCCSc1ccc(Cl)cc1)c1ccc(CN2CCOCC2)cc1 | ? | 4% | -13 | -5% | -1 | -1%
CC(C)(C)c1nnc(NC(=O)CCS(=O)(=O)c2ccccc2)s1 | ? | -18% | -103* | ? | 2 | -20%
O=C(CSc1nc2ccccc2[nH]1)c1ccc(Cl)s1 | -7% | -1% | 3 | -8% | 0 | 0%
Cc1cccc(-c2nc(SCC(=O)N3CCc4ccccc43)c3c(=O)n(C)c(=O)n(C)c3n2)c1 | . | -6% | . | . | . | -3%
Cc1cccc(NC(=O)c2cc(NC(=O)C3CCCCC3C(=O)O)ccc2N2CCCCC2)c1 (configuration not stated) | 15µM* | 0% | -8 | 3% | 8 | -1%
Cc1ccc(-n2cc(CNCCc3cscn3)c(-c3ccc(F)cc3)n2)cc1 | ? | 2% | -94* | 84% | 2 | -12%
C[C@@]12C(=O)Nc3ccc(F)cc3C(=O)N1[C@H]1c3ccccc3OC[C@@H]1[C@@H]2c1ccccc1 | 16% | -6% | ? | 27% | -16 | -1%
Cc1cc2nc3c(=O)[nH]c(=O)nc-3n(CC(O)C(O)C(O)COP(=O)(O)O)c2cc1C (configuration not stated) | 0% | . | . | -11% | . | .
Cc1cccc2c1-c1sc(C(=O)NCCCN3CCC(C)CC3)cc1CO2 | 23µM* | -4% | ? | 29µM* | -24 | 4%
O=c1c2ccccc2nc(N/N=C/c2c(O)ccc3ccccc23)n1O | 3.3µM* | -18% | 136 | ? | ? | -1%
Cc1ccc(N2CC(NC(=O)/C=C\c3ccc4c(c3)OCO4)CC2=O)cc1C (configuration not stated) | . | -8% | . | . | . | -21%
SMILES | MCF10A rerep | Vif-A3G inh | IL1B secr inh | SW480 rerep | Giardia killer | Vif-A3F inh
O=C(c1ccc(Cl)c([N+](=O)[O-])c1)N(Cc1ccccc1)C1CCS(=O)(=O)C1 (configuration not stated) | 3% | 1% | -13 | -16% | -9 | 0%
CC(Oc1ccc(Cl)cc1Cl)C(=O)Nc1cccc(O)c1 (configuration not stated) | -2% | -11% | -11 | 20% | 6 | 2%
COc1cccc(C2C(C(=O)c3cc4ccccc4o3)=C(O)C(=O)N2c2cc(C)on2)c1 (configuration not stated) | 18µM* | -3% | 3 | -11% | 27 | -1%
COc1ccc(N/C=C/C(=O)c2sc(-c3ccccc3)nc2C)cc1 | ? | 11µM* | -19 | ? | 7 | -11%
O=C(CN1C(=O)S/C(=C\c2ccc(O)cc2)C1=O)c1ccccc1 | ? | -10% | -77* | ? | -25 | -9%
Nc1nc(NCc2ccc(Cl)cc2Cl)c2[nH]cnc2n1 | . | -5% | . | . | 2 | .
O=C(Nc1cccc(-c2csc(Nc3ccccc3)n2)c1)c1ccccc1 | ? | -16% | -61* | 5% | -17 | 7%
Cc1ccc(NC(=O)CC2Oc3ccccc3NC2=O)cc1C (configuration not stated) | . | -4% | . | . | . | 0%
O=C(CC1NCCNC1=O)Nc1cccc(F)c1 (configuration not stated) | . | 0% | . | . | . | 1%
Cc1cc(C)c2c(=O)n(CC(=O)Nc3ccc(Cl)cc3)sc2n1 | ? | -3% | -9 | ? | 11 | -6%
CC(C)c1cccc(-c2ccc3c(c2)S(=O)(=O)c2cccc(C(=O)NCc4ccccc4)c2C3=O)c1 | ? | 2% | 18 | -6% | -5 | 10µM*
Cn1c(=O)c(=O)n(C)c2cc(N3CCCCC3)c(NS(=O)(=O)c3ccc(Br)cc3)cc21 | -1% | 0% | ? | 7.3µM* | -27 | -9%
CC(C)(C)[C@H]1C=C(C(=O)N2CCN(Cc3ccc4c(c3)OCO4)CC2)O[C@@H](OCc2ccc(CO)cc2)C1 | 29% | -6% | -61* | -14% | 9 | 11%
O=C(C1CCCCC1)N1CCN=C1SCc1cccc([N+](=O)[O-])c1 | 18% | -16% | -94* | 3% | 15 | -4%
Cc1ccc2oc(-c3ccc(C)c(NC(=O)COc4ccccc4C)c3)nc2c1 | . | 1% | . | . | . | .
CCc1ccc(NC(=O)C(Cc2ccccc2)NS(=O)(=O)c2ccc3c(c2)c(=O)n(C)c(=O)n3C)cc1 (configuration not stated) | . | 1% | . | . | . | -17%
Cc1cc(C)n(-c2nc(SCCN(C)C)c3c4c(sc3n2)COC(C)(C)C4)n1 | ? | 3% | -60* | ? | -7 | -6%
Clc1ccc(-c2nn3c(-c4ccccc4)nnc3s2)cc1 | 3% | 0% | -8 | 3% | 8 | -10%

Assay outcomes from PubChem.
